Data on 23 compounds can be found in PubChem BioAssay (NCI).

The structures appear in SMILES notation. The panel holds about 79,000 compounds, 15% with a hit somewhere; the sample as a whole holds those more often. The source made the active and inactive calls. Cut-off read from the data, not from the text of the source: active = growth inhibition above about 70%; inactive = the rest.

The test can be described thus: NCI Yeast Anticancer Drug Screen. Data for the cln2 rad14 strain (AID 165).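 Note: 0% = growth equal to vehicle treated cultures.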 The note with it: S. cerevisiae cln2 rad14 strain, at 5.0 µM (retest, dose inferred, filed as 0.5), stronger effect = higher value. Summed up: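 Strain: cln2 rad14 yeast, altered in cell cycle control and DNA damage repair. Read-out: growth inhibition vs vehicle.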
Turning to `CC(C)C(O)C(C)C`, the growth inhibition was 4% (inactive).

For the compound `O=C1CSC2(CCN(CCCN3c4ccccc4Sc4ccc(Cl)cc43)CC2)N1`, the growth inhibition was -11% (inactive).

Regarding `C1=CN2C(c3ccccc3)=NN(c3ccccc3)[C@@H]2c2ccccc21`, the growth inhibition was 0% (inactive).

On to `CC(=O)Nc1ccc(-c2csc(Nc3ccnc4cc(Cl)ccc34)n2)cc1`, for which the growth inhibition was 0% (inactive).

On to `O=C(Nc1ccc(/C=C/c2ccc(NC(=O)c3cc(S(=O)(=O)O)c4cccnc4c3O)cc2S(=O)(=O)O)c(S(=O)(=O)O)c1)c1cc(S(=O)(=O)O)c2cccnc2c1O`, for which the growth inhibition is 9% (inactive).

Consider `COc1ccccc1C1C2=C(COC2=O)OC(C)(C)Oc2cc3c(cc21)OCO3` (stereo not drawn), for which the growth inhibition was 35% (inactive).

`COC(=O)CSc1n[nH]c(-c2ccc(O)c([N+](=O)[O-])c2)n1`: the growth inhibition is 40% (inactive).

`COc1ccc(CN2CCCN(Cc3ccc(OC)cc3OC)C2c2cccc([N+](=O)[O-])c2O)c(OC)c1`: the growth inhibition was 5% (inactive).

Take `Oc1c(Cl)cc(C(c2cc(Cl)c(O)c(Cl)c2)C(Cl)(Cl)Cl)cc1Cl`: the growth inhibition is 99% (active).

As to `Cc1cc(Cl)cc2c1NC(=O)C2(O)C/C(=N/NC(=O)CC#N)c1cccc([N+](=O)[O-])c1` (stereo not drawn), the growth inhibition was -3% (inactive).

Regarding `COc1ccc(C2Oc3ccc(Cl)cc3C=C2[N+](=O)[O-])cc1` (stereo not drawn), the growth inhibition is 99% (active).

In the case of `CN(Cc1cc(Cl)cc(Cl)c1O)Cc1c(O)ccc2ccccc12`, the growth inhibition is -34% (inactive).

As for `Cc1c(NC(=O)/C(=N/NC(=S)N=N)C2C(=O)CC(C)(C)CC2=O)c(O)c2ccccc2c1O`, the growth inhibition was -1% (inactive).

With `O=C1CCC(Cc2ccccc2Br)C(=O)N1` (stereo not drawn), the growth inhibition was -4% (inactive).

With `O=C1CSc2ccccc2-n2cccc21`, the growth inhibition is 32% (inactive).

Regarding `CCCc1cc2c(cc1CS(=O)(=O)CC)OCO2`, the growth inhibition is -7% (inactive).

For `CS(=O)(=O)C(c1nc2nnc(NC(=O)Nc3ccc(Cl)cc3)n2[nH]c1=O)c1nc2nnc(NC(=O)Nc3ccc(Cl)cc3)n2[nH]c1=O`, the growth inhibition was -36% (inactive).

With `COc1cc(C2c3cc4c(cc3OC3(O)C=C(C)OC(=O)C23)OCO4)cc(OC)c1OC` (stereo not drawn), the growth inhibition was 0% (inactive).

For the compound `CC(C)OCc1cccc2ccnc(COC(C)C)c12`, the growth inhibition is -15% (inactive).

Take `COc1cc2c(cc1OC)-c1nc(Nc3ccccc3)sc1CC2`: the growth inhibition was 5% (inactive).

In the case of `NC(=O)CCSC(=S)N1CCOCC1`, the growth inhibition was 4% (inactive).

Take `CC1=C(c2ccccc2)C(=O)OC1=O`: the growth inhibition is 0% (inactive).

As to `CC1=C(C)CC2C(=O)C(C(O)CC(C)C)=CC(=O)C2C1` (stereo not drawn), the growth inhibition is -13% (inactive).
